# Screens deposited in PubChem by several laboratories.
# Rows were chosen to be rich in hits. Some 0.62% of all compounds tested hit in one or more screens of this group.
# mHtt clearance: clearance of mutant huntingtin inclusions, primary screen, imaging, HeLa Exon1htt(103Q)mCFP, confocal imaging | aggregate imaging; zero = plate's median compound well | inhibition, % at 1.5 µM | 47,000 compounds, 0.42% hits | AID 853, 2007;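 active = inhibition of aggregate fluorescence above about 70%, also judged a hit by eye on the cell image, limit read from the data, passing the limit was not always enough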;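 note: cells exposed to compound for three days before fixation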
# MKP-1 inh: MKP-1 phosphatase inhibitors, primary screen, biochemical, in vitro; 65,000 compounds, 0.15% hits; inhibition, %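 (compounds tested at a single concentration somewhere between 10 and 100 µM)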; Dual specificity protein phosphatase 1 (Homo sapiens), P28562; recombinant MKP-1, OMFP hydrolysis fluorescence;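 active = inhibition above about 50%, limit read from the data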;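 note: 0% = DMSO max control wells and 100% = wells with enzyme stopped by NaOH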
# Target sequence (P28562 whole entry, looked up): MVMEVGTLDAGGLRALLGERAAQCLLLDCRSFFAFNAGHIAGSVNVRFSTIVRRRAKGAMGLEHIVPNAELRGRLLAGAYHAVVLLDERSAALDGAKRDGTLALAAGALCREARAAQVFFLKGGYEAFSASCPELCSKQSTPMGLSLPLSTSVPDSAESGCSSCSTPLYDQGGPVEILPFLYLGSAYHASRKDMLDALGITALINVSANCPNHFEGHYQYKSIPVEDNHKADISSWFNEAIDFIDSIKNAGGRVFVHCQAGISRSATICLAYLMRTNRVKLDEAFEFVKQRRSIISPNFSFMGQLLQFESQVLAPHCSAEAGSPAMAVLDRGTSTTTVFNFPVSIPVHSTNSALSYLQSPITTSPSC
# Cdc25B inh: inhibitors of Cdc25B phosphatase catalytic domain, primary screen, biochemical, OMFP fluorescence. M-phase inducer phosphatase 2 (Homo sapiens), P30305. recombinant Cdc25B, OMFP fluorescence Ex485/Em525. inhibition, %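 (compounds tested at 10 µM final in the well)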. 65,000 compounds, 0.1% hits. AID 368, 2006; in the data active = inhibition above about 50%
# MMP-13 inhibitor: human MMP13 inhibitors, primary screen, biochemical, FRET peptide cleavage; MMP-13 fTHP FRET cleavage, Mca fluorescence; inhibition, % at 4 µM; 65,000 compounds, 0.07% hits; AID 570, 2006;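 active = inhibition above the mean of compound-free control plate wells plus 3 SD, cut at about 14% in these data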;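 note: 0% = DMSO wells and 100% = wells with reference MMP-13 inhibitor after basal subtraction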
# WNV NS2B-NS3 inh: inhibitors of WNV NS2B-NS3 protease, primary screen, biochemical, fluorogenic substrate; Genome polyprotein (West Nile virus), P06935; fluorogenic substrate Ex360/Em465; active compounds read low; z-score (concentration not given with the values); 65,000 compounds, 0.18% hits; in the data active = z-score below about -3
# Redox H2O2 0p5DTT: redox cycling H2O2 generation, 0.5 mM DTT, dose response, artefact control, biochemical, Cdc25B catalytic domain; EC50, µM; AID 682, 2007; shares compounds with Cdc25B inh; 30 compounds, 50% hits; cell-free redox cycling H2O2 generation; in the data active = EC50 below about 30 µM
# Redox H2O2 1DTT: redox cycling H2O2 generation, 1 mM DTT, dose response, artefact control, biochemical, 1.0 mM DTT, Cdc25B catalytic domain | cell-free redox cycling H2O2 generation | EC50, µM | 30 tested, under 10 active | AID 683, 2007 | shares compounds with Cdc25B inh; in the data active = EC50 below about 50 µM
# Redox H2O2: redox cycling hydrogen peroxide production, dose response, artefact control, biochemical, probe assessment; shares compounds with MKP-1 inh; Redox cycling H2O2 generation, DTT, phenol red/HRP; EC50, µM; 60 tested, under 10 active; call rule not given here
# * = called active by the depositor; . = no result given.
SMILES,mHtt clearance,MKP-1 inh,Cdc25B inh,MMP-13 inhibitor,WNV NS2B-NS3 inh,others
O=C1C=Cc2ccccc2C1=O,.,94*,99*,.,0.18,Redox H2O2 0p5DTT=26*;Redox H2O2 1DTT=>50;Redox H2O2=>50
CC(C)(C)c1nc(N2CCN(C(=O)c3ccco3)CC2)c2nnn(Cc3ccccc3Cl)c2n1,.,10,-16,4,1.1,
COc1ccc(C(CC(=O)N2CCC3(CC2)OCCO3)NS(=O)(=O)c2ccc(F)cc2)cc1 (stereo unspecified),-174,3,52*,1,0.7,
CCOC(=O)c1c(NC(=O)C(c2ccccc2)c2ccccc2)sc2c1C1CCN2CC1,75*,.,.,.,.,
O=C(c1c[nH]cc1-c1ccccc1)c1cccc2ccccc12,-10,.,.,.,.,
CCn1nc(-c2cccs2)nc2c(=O)n(C)c(=O)nc1-2,.,104*,101*,8,-0.88,Redox H2O2 0p5DTT=0.65*;Redox H2O2 1DTT=1*;Redox H2O2=14*
CCCCc1ccc2[nH]cc(CCN)c2c1,75*,4,-13,0,0.24,
O=C1NC(=O)[C@]2(Cc3ccccc3N3CCN(c4ccccc4)CC32)C(=O)N1Cc1ccccc1 (stereo partly specified),5,22,8,7,-4*,
CCN1CCC(O)(c2ccccc2)C(C(=O)c2ccccc2)C1 (stereo unspecified),87*,.,.,.,.,
CN1C2CCC1CC(OC(=O)CCN1CCCC1)C2 (stereo unspecified),.,-2,77*,2,-0.33,
COc1ccc(C(=O)N2CCCC2=O)cc1,.,20,-10,4,-0.86,
CN1CCC2(CC1)NC(=O)C1=C(CN(C)CC1)N2,22,-3,-9,0,1.2,
COc1cccc(OC)c1C(=O)Nc1nc(N)n(-c2ccccc2)n1,41,.,.,.,.,
CCCCOCCCn1c(N)c(C(=O)OCCOC)c2nc3ccccc3nc21,26,-14,30,-368,0.79,
CCOC(=O)c1c(NC(=O)c2c(N)n(CCCOC)c3nc4ccccc4nc23)sc2c1CCCC2,13,.,.,.,.,
CCC1(CC)C(=O)NC(=NCCc2c[nH]c3ccccc23)NC1=O,-6,-9,18,0,0.59,
Nc1cccc(N=Cc2c(O)n(Cc3ccc(F)cc3)c(=O)[nH]c2=O)c1,-32,10,7,-1,-0.07,
COCCCn1c(N)c(C(=O)NCCC(C)C)c2nc3ccccc3nc21,-33,55*,5,-79,-0.38,Redox H2O2=>50
CN1[C@@H]2CC[C@H]1CC(OC(=O)C1C=Nc3ccccc31)C2 (stereo partly specified),.,-11,-9,0,-1.4,
Cc1nc2cc(-c3cccc(F)c3)nn2c(C)c1CCC(=O)N1CCC2(CC1)OCCO2,12,60*,-6,-4,-0.82,Redox H2O2=>50
